Holding throughout (assay type): functional
Test [1] relates to Plasmodium falciparum. In words: GSK_TCMDC: Inhibition of Plasmodium falciparum 3D7 in whole red blood cells, using parasite LDH activity as an index of growth. Test compounds present at 2uM.
Test [2] relates to Plasmodium falciparum. In words: GSK_TCMDC: Inhibition of Plasmodium falciparum Dd2 in whole red blood cells, using parasite LDH activity as an index of growth. Test compounds present at 2uM.
A further test has as its system HepG2. In words: GSK_TCMDC: Percent inhibition of human HepG2 cell line. Test compounds present at 10uM.

The term Inhibition denotes the percentage by which the read-out fell short of the control. With `COc1ccc2nccc([C@@H](O)CN3CCC(NCc4cc5ccc(C#N)cc5[nH]4)CC3)c2c1.O=C(O)C(=O)O`, the Inhibition in the test with Plasmodium falciparum [1] is 100%; with Plasmodium falciparum [2] it was 39%; in the test on HepG2, 31%.

For `CCOc1c(Br)cc(Br)cc1CNCCCCNc1nc2ccccc2[nH]1`, the results for the Inhibition in the test with Plasmodium falciparum [1], with Plasmodium falciparum [2] and in the test on HepG2 were 100%, 37% and 25%, respectively.

Turning to `COc1ccccc1C1CCN(C2CCC(NC(=O)/C=C/c3cc(C(F)(F)F)cc(C(F)(F)F)c3)CC2)CC1` (stereo unspecified), the values for the Inhibition in the test on Plasmodium falciparum [1], in the test on Plasmodium falciparum [2] and in the test on HepG2 were 92%, 21% and 31%, respectively.

`CN1CCCN(c2ccnc3cc4c(cc23)N(C(=O)c2ccc(Cl)cc2)CC4)CC1.Cl`: the Inhibition in the test with Plasmodium falciparum [1] is listed as 100%; in the test with Plasmodium falciparum [2], 0%; with HepG2, 0%.

With `CCC1CN2CCc3c([nH]c4ccccc34)C2CC1CC1NCCc2cc(OC)c(OC)cc21.Cl` (stereo unspecified), the Inhibition was 100% in the test on Plasmodium falciparum [1], 83% in the test with Plasmodium falciparum [2] and 26% in the test on HepG2.

Consider `COc1ccc(NC(=O)NC2CCN(c3ccnc4ccccc34)C2)cc1.O=C(O)C(F)(F)F` (stereo unspecified), for which the Inhibition in the test on Plasmodium falciparum [1] came to 94%; in the test with Plasmodium falciparum [2], 0%; in the test on HepG2, 3%.

For the compound `O=C(/C=C/c1ccc2ccccc2c1)NCC1(c2ccc(-c3ccccc3)cc2)CCOCC1`, the Inhibition came to 95% with Plasmodium falciparum [1], 34% in the test with Plasmodium falciparum [2] and 9% with HepG2.

`COc1ccc(S(=O)(=O)NC2CCN(CCCOc3ccnc4cc(Cl)ccc34)C2)cc1OC` (stereo unspecified): the Inhibition in the test with Plasmodium falciparum [1] is listed as 91%; with Plasmodium falciparum [2], 56%; with HepG2 it was 8%.

On to `COc1ccc2nccc([C@@H](O)CN3CCC(NC(=O)/C=C/c4ccc(F)c5ccccc45)CC3)c2c1`, for which the results for the Inhibition in the test on Plasmodium falciparum [1], in the test with Plasmodium falciparum [2] and in the test with HepG2 were 100%, 75% and 37%, respectively.

Turning to `COc1ccc(NC(=O)c2cc(NC(=O)C3(N)CC3)c(=O)n(Cc3ccc(C(N)=O)cc3)c2)cc1.O=C(O)C(F)(F)F`, the Inhibition with Plasmodium falciparum [1] is given as 95%; with Plasmodium falciparum [2], 72%; with HepG2 it was 21%.

As for `CCN(CCN(C)C)Cc1ccc(-c2ccc(NS(=O)(=O)c3cccc4cccnc34)cc2)cc1.O=C(O)C(F)(F)F`, the Inhibition in the test with Plasmodium falciparum [1] was 91%; with Plasmodium falciparum [2] it was 57%; in the test with HepG2 it was 16%.

Take `Cl.N#Cc1ccc(NC(=O)c2ccc(Cc3ccc4c(c3)CCN(C3CCC3)CC4)cn2)cc1`: the Inhibition was 91% with Plasmodium falciparum [1], 2% with Plasmodium falciparum [2] and 66% in the test with HepG2.

With `O=C(Nc1ccc2c(c1)CCC2)c1cccc(CN2CCCN(Cc3cccc(O)c3)CC2)c1.O=C(O)C(F)(F)F`, the Inhibition in the test on Plasmodium falciparum [1] turned out to be 91%; in the test with Plasmodium falciparum [2], 20%; in the test with HepG2, 10%.

For `O=C(NC1CC1)c1cnc(N2CCN(Cc3c(F)cccc3Cl)CC2)c(Cl)c1.O=C(O)C(F)(F)F`, the results for the Inhibition in the test with Plasmodium falciparum [1], in the test with Plasmodium falciparum [2] and in the test with HepG2 were 93%, 93% and 0%, respectively.

For `Cc1c(N=O)cc(C(C)(C)C)c(O)c1C(=O)Nc1ccc([N+](=O)[O-])cc1Cl`, the Inhibition with Plasmodium falciparum [1] is recorded as 100%; with Plasmodium falciparum [2], 98%; in the test on HepG2 it was 72%.

Regarding `Cc1nc(C)c(CC(=O)Nc2cccc(-c3cccc(-c4nc5cc(C(F)(F)F)ccc5[nH]4)c3)c2)s1`, the figures for the Inhibition with Plasmodium falciparum [1], in the test with Plasmodium falciparum [2] and in the test on HepG2 were 95%, 30% and 49%, respectively.

Turning to `CO/C(=C\C=C\c1cc2cc(Cl)c(Cl)cc2[nH]1)C(=O)NCCCN1CCN(c2cccc(OCC(=O)Nc3cccc(C(=O)c4ccccc4)c3)c2)CC1`, the figures for the Inhibition in the test with Plasmodium falciparum [1], in the test with Plasmodium falciparum [2] and in the test on HepG2 were 94%, 88% and 48%, respectively.

On to `CC1CCN(CC[C@H]2CCCN2S(=O)(=O)c2cccc(NC(=O)c3cc4ccccc4s3)c2)CC1`, for which the Inhibition in the test on Plasmodium falciparum [1] came out at 97%; in the test with Plasmodium falciparum [2] it was 41%; in the test with HepG2, 28%.

Take `Cc1[nH]c2ccccc2c(=O)c1Br`: the Inhibition is reported as 94% in the test with Plasmodium falciparum [1], 84% in the test with Plasmodium falciparum [2] and 2% with HepG2.

Regarding `CCN(CC)CCCN(C(=O)Nc1c(Cl)cncc1Cl)c1nc(-c2ccc(F)cc2)cs1`, the Inhibition worked out at 100% with Plasmodium falciparum [1], 93% in the test on Plasmodium falciparum [2] and 37% with HepG2.

In the case of `COc1ccc2cc(C=NNc3nc4ccccc4[nH]3)c(Cl)nc2c1`, the Inhibition with Plasmodium falciparum [1] is listed as 100%; in the test on Plasmodium falciparum [2], 90%; in the test with HepG2 it was 2%.

As for `CCCC(N)C(=O)NC1CCN(c2c(F)c(N)c3c(=O)c(C(=O)O)cn4c3c2Oc2ccccc2-4)C1.Cl` (stereo unspecified), the Inhibition was 98% in the test with Plasmodium falciparum [1], 98% in the test with Plasmodium falciparum [2] and 66% in the test with HepG2.

As for `COc1ccc2nccc([C@@H](O)CN3CCC(NCc4nc5c(cc4F)SCC(=O)N5)C(F)C3)c2c1.Cl` (stereo partly specified), the Inhibition with Plasmodium falciparum [1] turned out to be 95%; in the test on Plasmodium falciparum [2], 49%; in the test on HepG2 it was 9%.

For the compound `CCC(=O)c1cc(C(=O)NCCc2cccc(OC)c2)ccc1OC`, the values for the Inhibition in the test on Plasmodium falciparum [1], in the test on Plasmodium falciparum [2] and in the test with HepG2 were 83%, 12% and 0%, respectively.

For `CCc1cn2c3c(cc(C(=O)N[C@@H](Cc4cccc(Cl)c4)[C@H](O)CNC4CC4)cc13)N(C)S(=O)(=O)CC2.O=CO`, the Inhibition in the test with Plasmodium falciparum [1] came out at 98%; in the test on Plasmodium falciparum [2], 98%; in the test on HepG2, 10%.

Consider `O=C(CSc1nc(-c2ccccc2Cl)ns1)Nc1ccc2c(c1)OCO2`, for which the values for the Inhibition in the test with Plasmodium falciparum [1], with Plasmodium falciparum [2] and in the test on HepG2 were 93%, 77% and 0%, respectively.

`CCNc1cc(C(=O)N[C@@H](Cc2ccccc2)[C@H](O)CNC(C)(C)Cc2ccccc2)cc(N2CCCC2=O)c1.O=CO`: the Inhibition amounted to 99% with Plasmodium falciparum [1], 78% in the test with Plasmodium falciparum [2] and 1% in the test with HepG2.

The values are drawn from ChEMBL document CHEMBL1157539, “Thousands of chemical starting points for antimalarial lead identification” (Nature, 2010).
